SMILES strings stand for the structures. Values joined by “and” are separate entries in the source; they are usually repeats but may differ in a detail not shown here. Identical values can stand only once. Compounds without any hit were thinned out: in the full panel of roughly 83,000, 20% have a hit.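 Method: cells in 96-well plates; compound added at one concentration; 48 h incubation; percent growth measured; values under 10 scored active.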 Active and inactive are the calls of the source.

Among the test systems are T-47D breast; BT-549 breast; MDA-MB-435 melanoma; SW-620 colon; MCF7 breast; HCT-116 colon; HCC-2998 colon; KM12 colon.
Common to all, as to test: NCI-60 one-dose screen, 48 h (100 = growth as untreated, 0 = no growth, -100 = all killed)
Settings in all cases: 10 µM unless noted

As to `O=C(CN1CCN(c2cc3c(cc2F)c(=O)c(C(=O)O)cn3C2CC2)CC1)Nc1ccc(Cl)cc1`, the growth in the assay with T-47D breast was 59.1% (inactive) and 92.4% (inactive); in the assay on BT-549 breast, 55.8% (inactive); in the assay with MDA-MB-435 melanoma, 88.4% (inactive) and 92.1% (inactive); in the assay with SW-620 colon it was 101% (inactive) and 110% (inactive); with MCF7 breast it was 94.3% (inactive) and 96.4% (inactive); with HCT-116 colon it was 73.1% (inactive) and 99.7% (inactive). Further, the growth is 85.8% (inactive) and 103% (inactive) in the assay with HCC-2998 colon; 82.9% (inactive) and 93.9% (inactive) in the assay with KM12 colon.

Turning to `O=C(Nc1ccc(Br)cc1)c1cc(Br)ccc1O`, the growth in the assay with T-47D breast is 14.7% (inactive) and -7.33% (active); with BT-549 breast, -16.1% (active) and -40.7% (active); in the assay with MDA-MB-435 melanoma it was -1.59% (active) and -13.4% (active); in the assay with SW-620 colon, 12.4% (inactive) and 4.33% (active); in the assay with MCF7 breast, 5.04% (active) and 4.44% (active); in the assay with HCT-116 colon, 0.123% (active) and 0.553% (active). The growth was 24.4% (inactive) and -42.1% (active) in the assay with HCC-2998 colon; 4.3% (active) and -15.4% (active) with KM12 colon.

As to `CN1CCN(C2CCN(C(=O)Nc3cc(Oc4ccc(NC(=O)C5(C(=O)Nc6ccc(F)cc6)CC5)c(F)c4)ccn3)CC2)CC1`, the growth in the assay with T-47D breast was -66.4% (active) and 83.7% (inactive); in the assay on BT-549 breast, -68.7% (active) and 98.5% (inactive); with MDA-MB-435 melanoma it was -93% (active) and 85.8% (inactive); in the assay with SW-620 colon, -14.2% (active) and 122% (inactive); in the assay with MCF7 breast, -42.1% (active) and 76% (inactive); in the assay with HCT-116 colon it was -58.6% (active) and 69.1% (inactive). Besides, the growth in the assay on HCC-2998 colon is -66.8% (active) and 136% (inactive); in the assay with KM12 colon it was -46% (active) and 30.4% (inactive).

On to `OCCN1CCN(CCCN2c3ccccc3Sc3ccc(Cl)cc32)CC1`, for which the growth in the assay with T-47D breast is 66% (inactive) and 84.1% (inactive); in the assay on BT-549 breast, 59.1% (inactive) and 74.7% (inactive); in the assay with MDA-MB-435 melanoma it was -11.6% (active) and 26.5% (inactive); with SW-620 colon it was 80.6% (inactive) and 83.8% (inactive); in the assay with MCF7 breast, 77.2% (inactive); in the assay on HCT-116 colon it was 35.1% (inactive) and 66.7% (inactive). Besides, the growth in the assay with HCC-2998 colon was 15.2% (inactive) and 70.6% (inactive); in the assay on KM12 colon it was 71.4% (inactive) and 80.5% (inactive).

For the compound `CN(C)c1ccc(C(=C2C=CC(=[N+](C)C)C=C2)c2ccccc2Cl)cc1`, the growth in the assay on T-47D breast was -33.3% (active) and -72.6% (active); in the assay on BT-549 breast it was -35.9% (active) and 1.51% (active); with MDA-MB-435 melanoma, -40.9% (active) and -29% (active); in the assay with SW-620 colon, -75.8% (active) and -78.1% (active); in the assay with MCF7 breast, -9.73% (active) and -58.7% (active); with HCT-116 colon, -66.7% (active) and -99.5% (active). In addition, the growth is -92.3% (active) and -98.8% (active) with HCC-2998 colon; -94.6% (active) and -87.2% (active) with KM12 colon.

`Fc1ccccc1Nc1n[nH]c(=S)s1`: the growth was 103% (inactive) in the assay with T-47D breast; 112% (inactive) with BT-549 breast; 117% (inactive) with MDA-MB-435 melanoma; 105% (inactive) in the assay on SW-620 colon; 105% (inactive) in the assay on MCF7 breast; 98% (inactive) with HCT-116 colon. Further, the growth with HCC-2998 colon is 110% (inactive); in the assay on KM12 colon it was 104% (inactive).

Regarding `N#CCCOc1ccccc1`, the growth in the assay on T-47D breast was 96.5% (inactive); in the assay on BT-549 breast it was 88.2% (inactive); in the assay with MDA-MB-435 melanoma, 96.4% (inactive); in the assay with SW-620 colon, 106% (inactive); in the assay on MCF7 breast, 94.1% (inactive); in the assay on HCT-116 colon it was 106% (inactive). The growth in the assay on HCC-2998 colon was 110% (inactive); with KM12 colon, 106% (inactive).

As for `Cc1cc(O)c(C(C)C)cc1S(=O)(=O)O` (tested in a mixture with another compound), the growth is 89.2% (inactive) and 58.9% (inactive) and 96.5% (inactive) in the assay with T-47D breast; 96.8% (inactive) and -9.88% (active) and 113% (inactive) in the assay on BT-549 breast; 104% (inactive) and -12.6% (active) and 112% (inactive) with MDA-MB-435 melanoma; 109% (inactive) and 23.2% (inactive) and 102% (inactive) with SW-620 colon; 89.5% (inactive) and 4.62% (active) and 81.2% (inactive) with MCF7 breast; 85.9% (inactive) and 6.36% (active) and 104% (inactive) with HCT-116 colon. Also, the growth with HCC-2998 colon was 91.7% (inactive) and -59% (active) and 112% (inactive); in the assay with KM12 colon, 116% (inactive) and 13.2% (inactive) and 113% (inactive).

As for `Cc1ccc(-c2noc(C)n2)cc1`, the growth was 104% (inactive) in the assay with T-47D breast; 98.6% (inactive) with BT-549 breast; 99% (inactive) in the assay with MDA-MB-435 melanoma; 108% (inactive) in the assay on SW-620 colon; 95.6% (inactive) with MCF7 breast; 101% (inactive) in the assay with HCT-116 colon. Further, the growth with HCC-2998 colon was 103% (inactive); with KM12 colon it was 116% (inactive).

Consider `O=C(CCl)c1ccc2c(c1)Nc1ccccc1S2`, for which the growth in the assay with T-47D breast was 71.2% (inactive) and -3.6% (active); in the assay on BT-549 breast it was 74% (inactive) and 76.1% (inactive); in the assay on MDA-MB-435 melanoma, 100% (inactive) and 88.9% (inactive); in the assay on SW-620 colon, 92.2% (inactive) and 79.1% (inactive); in the assay on MCF7 breast, 85.5% (inactive) and -32.4% (active); in the assay on HCT-116 colon, 69.1% (inactive) and 64.3% (inactive). The growth is 83.3% (inactive) in the assay with HCC-2998 colon; 104% (inactive) and 102% (inactive) in the assay with KM12 colon.

Consider `O=C1C2=C(C(=O)c3ccccc31)C(O)(S(=O)(=O)O)C(O)(S(=O)(=O)O)C1N=CC=CC21` (centres undefined), for which the growth is 39% (inactive) and -21.9% (active) in the assay on T-47D breast; 39.6% (inactive) and 24.6% (inactive) in the assay with BT-549 breast; 44.1% (inactive) and 39% (inactive) with MDA-MB-435 melanoma; 32.5% (inactive) and 21.5% (inactive) in the assay on SW-620 colon; 29.1% (inactive) and 24.9% (inactive) in the assay with MCF7 breast; 23.1% (inactive) and 8.66% (active) in the assay on HCT-116 colon. For the same compound, the growth with HCC-2998 colon was 44.6% (inactive) and 28.3% (inactive); in the assay on KM12 colon, 41.6% (inactive) and 32.6% (inactive).

On to `CCOC(=O)c1sc(N)nc1-c1ccccc1`, for which the growth in the assay on T-47D breast was 94.4% (inactive); in the assay with BT-549 breast, 99.9% (inactive); in the assay with MDA-MB-435 melanoma it was 103% (inactive); in the assay on SW-620 colon, 109% (inactive); in the assay on MCF7 breast, 100% (inactive); in the assay on HCT-116 colon, 96.7% (inactive). Moreover, the growth was 102% (inactive) in the assay on HCC-2998 colon and 106% (inactive) in the assay on KM12 colon.

As for `c1ccc2c(CC3=NCCN3)cccc2c1`, the growth in the assay on T-47D breast was 106% (inactive) and 111% (inactive); in the assay on BT-549 breast, 101% (inactive) and 96.9% (inactive); in the assay on MDA-MB-435 melanoma it was 101% (inactive) and 106% (inactive); in the assay on SW-620 colon, 107% (inactive) and 110% (inactive); in the assay with MCF7 breast, 99.4% (inactive) and 102% (inactive); in the assay on HCT-116 colon, 94.7% (inactive) and 104% (inactive). The growth in the assay with HCC-2998 colon was 97.5% (inactive) and 103% (inactive); in the assay on KM12 colon, 109% (inactive) and 111% (inactive).

`NCCSC(C[N+](=O)[O-])c1ccccc1Cl` (centres undefined): the growth with T-47D breast is 87.5% (inactive); in the assay on BT-549 breast, 81.1% (inactive); with MDA-MB-435 melanoma, -24.7% (active); in the assay on SW-620 colon, -51.3% (active); in the assay on MCF7 breast it was -19.1% (active); with HCT-116 colon, -83.9% (active). Further, the growth in the assay on HCC-2998 colon is -77.8% (active); in the assay on KM12 colon, -55.6% (active).

Regarding `NS(=O)(=O)c1cc2c(cc1Cl)NC(C(Cl)Cl)NS2(=O)=O` (centres undefined), the growth in the assay on T-47D breast is 104% (inactive); in the assay on BT-549 breast, 70.5% (inactive) and 102% (inactive); with MDA-MB-435 melanoma, 101% (inactive) and 104% (inactive); with SW-620 colon, 110% (inactive); in the assay with MCF7 breast it was 93.1% (inactive) and 110% (inactive); in the assay on HCT-116 colon it was 101% (inactive) and 100% (inactive). Further, the growth in the assay with HCC-2998 colon and in the assay on KM12 colon was 111% (inactive) throughout.

With `CCN(CC)CCC(CNc1ccnc2cc(Cl)ccc12)c1ccc(OC)cc1` (centres undefined), the growth was 57.9% (inactive) and 77.2% (inactive) in the assay on T-47D breast; 72.2% (inactive) and 66.1% (inactive) in the assay with BT-549 breast; 8.96% (active) and -30.1% (active) in the assay with MDA-MB-435 melanoma; 77.2% (inactive) and 61.2% (inactive) in the assay with SW-620 colon; 80.6% (inactive) and 72.3% (inactive) with MCF7 breast; 46.5% (inactive) and 39.4% (inactive) with HCT-116 colon. Further, the growth in the assay with HCC-2998 colon was 70.9% (inactive) and 52.7% (inactive); in the assay with KM12 colon, 77.9% (inactive) and 75.8% (inactive).

As for `CC(=O)c1ccccc1O`, the growth in the assay on T-47D breast was 107% (inactive) and 81.2% (inactive) and 103% (inactive); in the assay with BT-549 breast it was 95.9% (inactive) and 110% (inactive) and 91.1% (inactive); in the assay on MDA-MB-435 melanoma, 105% (inactive) and 111% (inactive) and 109% (inactive); with SW-620 colon it was 103% (inactive) and 105% (inactive) and 113% (inactive); with MCF7 breast, 102% (inactive) and 94% (inactive) and 101% (inactive); in the assay with HCT-116 colon, 97.8% (inactive) and 92.6% (inactive) and 101% (inactive). The growth is 99.7% (inactive) and 102% (inactive) and 97.2% (inactive) with HCC-2998 colon; 103% (inactive) and 100% (inactive) and 110% (inactive) with KM12 colon.

In the case of `CC(C)N=c1cc2n(-c3ccc(Cl)cc3)c3ccccc3nc-2cc1Nc1ccc(Cl)cc1`, the growth is 38.3% (inactive) and 32.9% (inactive) and 41.5% (inactive) with T-47D breast; 41.2% (inactive) and 11.6% (inactive) and -4.5% (active) in the assay on BT-549 breast; -25.6% (active) and -22.8% (active) and -46.2% (active) with MDA-MB-435 melanoma; 13.4% (inactive) and 9.23% (active) and 6.7% (active) in the assay on SW-620 colon; 11.9% (inactive) and 18.4% (inactive) and 10.5% (inactive) in the assay on MCF7 breast; -54.6% (active) and -63.1% (active) and -82.7% (active) with HCT-116 colon. Moreover, the growth was 16.8% (inactive) and -34.4% (active) and -17.4% (active) in the assay with HCC-2998 colon; 12.6% (inactive) and 5.23% (active) and -1.86% (active) in the assay with KM12 colon.

The values above are taken from PubChem BioAssay (NCI).
